The nature of assay [1]: A CellTox Green Cytotoxicity Assay to monitor cytotoxicity in HepG2 cells - 0 hour (AID 1224882). Further: nearly all actives have a fitted effect of over 35% in size. In a few lines: (§1)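 HepG2 cells, 600/well, preincubated 5 h with CellTox Green dye, then exposed to Tox21 compounds in DMSO at 37 C for up to 40 h. Dead-cell DNA fluorescence read at the indicated time point.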
Assay [2] is described as follows: A CellTox Green Cytotoxicity Assay to monitor cytotoxicity in HepG2 cells - 32 hour (AID 1224883). Further: nearly all actives have a fitted effect of over 50% in size. In a few lines:
as §1

The nature of assay [3]: A CellTox Green Cytotoxicity Assay to monitor cytotoxicity in HEK293 cells - 8 hour (AID 1224884). Further: nearly all actives have a fitted effect of over 35% in size. The method in brief:
(§2)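 HEK293 cells, 600/well, were preincubated 5 hours and then exposed to compounds at 37 C for up to 40 hours. A cell-impermeant cyanine dye staining dead-cell DNA was read by fluorescence at 0, 8, 16, 24, 32 and 40 h time points.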

Assay [4] is described as follows: qHTS RealTime-Glo MT Cell Viability Assay in HepG2 cells - 16 hour (AID 1224885). Further: nearly all actives have a fitted effect of over 50% in size. In a few lines: (§3)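 HepG2 suspension premixed with RealTime-Glo reagents is plated at 600 cells per well and left 5 h at 37 C/5% CO2. Compounds in DMSO then go in, and bioluminescence reflecting viable cell number is recorded over 40 h.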
(In general: qHTS replaces the single test concentration by a dilution series.)

The nature of assay [5]: qHTS RealTime-Glo MT Cell Viability Assay in HEK293 cells - 24 hour (AID 1224886). Further: top concentration of the series differs between compounds; nearly all actives have a fitted effect of over 50% in size. The method in brief: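 Reads taken at 0, 8, 16, 24, 32 and 40 h from the same wells. HEK293 cells (600/well) carried RealTime-Glo reagents from seeding, with compound added after a 5 h settle at 37 C.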
Assay [6] can be described thus: qHTS RealTime-Glo MT Cell Viability Assay in HEK293 cells - 8 hour (AID 1224887). Further: top concentration of the series differs between compounds; nearly all actives have a fitted effect of over 50% in size. The method in brief: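 600 cells/well were plated with the nonlytic NanoLuc/prosubstrate reagent, pre-incubated 5 h, then given 23 nL of compound in DMSO. Incubation at 37 C for 40 h, with luminescence from viable-cell-reduced substrate read repeatedly from 0 h.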
The nature of assay [7]: A CellTox Green Cytotoxicity Assay to monitor cytotoxicity in HEK293 cells - 16 hour (AID 1224888). Further: nearly all actives have a fitted effect of over 35% in size. In a few lines: as §2
Assay [8] in a line: qHTS RealTime-Glo MT Cell Viability Assay in HepG2 cells - 0 hour (AID 1224889). Further: nearly all actives have a fitted effect of over 50% in size. Further: potency means the concentration at half of the fitted maximal effect. In a few lines:
as §3

Assay [9] is described as follows: A CellTox Green Cytotoxicity Assay to monitor cytotoxicity in HepG2 cells - 8 hour (AID 1224890). Further: nearly all actives have a fitted effect of over 45% in size. The method in brief: as §1
Assay [10] is described as follows: qHTS assay to identify small molecule antagonists of the estrogen receptor alpha (ER-alpha) signaling pathway using the BG1 cell line in the presence of 0.1 nM 17-beta-estradiol - cell viability counter screen (AID 1259241). Further: nearly all actives have a fitted effect of over 40% in size. In a few lines:
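Live-cell protease activity (CellTiter-Fluor fluorescence, 30 min) was read in the same wells after VM7Luc4E2 cells had been exposed to compounds with 0.1 nM 17beta-estradiol for 22 hr at 37C.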

Assay [11] in a line: qHTS assay to identify small molecule antagonists of the androgen receptor (AR) signaling pathway using the MDA cell line in the presence of 0.5 nM R1881 - cell viability counter screen (AID 1259242). Further: nearly all actives have a fitted effect of over 45% in size. In a few lines: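 MDA-kb2 cells (MMTV-luciferase, AR/GR responsive) were treated with compounds plus 0.5 nM R1881 (final) for 16 hr at 37C, 0% CO2. Viability was then read in the same wells as live-cell protease fluorescence (CellTiter-Fluor, 30 min).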

The nature of assay [12]: qHTS assay to identify small molecule phospholipidosis (PLD) inducers (AID 1259344; active means well fitted curve in the direction sought with a large enough effect; an effect the other way counts as inactive or inconclusive). In a few lines: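 HepG2 cells grown on collagen I take up LipidTOX Red while exposed to compound for 24 h; after fixation they are imaged at 20x and pit metrics are extracted.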
A short description of assay [13]: qHTS assay to identify small molecule HDAC inhibitors (AID 1259364). Further: top concentration of the series differs between compounds; nearly all actives have a fitted effect of over 45% in size. In a few lines: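 Wild-type HCT-116 cells, plated overnight at 37 C, exposed to compounds 2 hr at 37 C; luminogenic HDAC-Glo substrate then added 30 min at room temperature. Luminescence reports relative endogenous class I/II HDAC activity.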
Assay [14] is described as follows: qHTS assay to identify small molecule HDAC inhibitors - cell viability counter screen (AID 1259365). In a few lines:
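HCT-116 (wild type), 1,500 cells/well, overnight 37C/5% CO2; compound in DMSO 2hr; CellTiter-Glo 30min RT; luminescence read.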

A short description of assay [15]: qHTS assay to identify small molecule agonists of the sonic hedgehog signaling (Shh) pathway - cell viability counter screen (AID 1259366). Further: nearly all actives have a fitted effect of over 50% in size. In a few lines:
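CellTiter-Fluor fluorescence read-out, 1 hr at 37C, added after 23hr compound exposure. Cells: 3T3 Gli1-Luc, an NIH/3T3 clone with stably integrated Gli1-Luc reporter, plated 4hr before compound.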

A short description of assay [16]: qHTS assay to identify small molecule antagonists of the sonic hedgehog signaling (Shh) pathway - cell viability counter screen (AID 1259367). Further: nearly all actives have a fitted effect of over 55% in size. The method in brief:
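After a 4 hr settling period, 3T3 Gli1-Luc cells were treated with DMSO-dissolved chemicals and conditioned medium, kept 24 hr at 37C in 5% CO2, and assayed for viability by CellTiter-Fluor fluorescence following 1 hr reagent incubation.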

A short description of assay [17]: qHTS assay to identify small molecule agonists of the sonic hedgehog signaling (Shh) pathway (AID 1259368; calls by dose curve;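 further: NIH/3T3-derived 3T3Gli1-Luc cells carrying a stable Gli1-driven firefly luciferase reporter; series mostly up to about 92 µM; nearly all actives have a fitted effect of over 15% in size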). The method in brief:
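NIH/3T3-derived 3T3Gli1-Luc cells with stably integrated Gli1-driven firefly luciferase, 2,000 cells/well, compounds added after 4 hr. Incubated 24 hr at 37C, 5% CO2; luminescence read after 30 min with luciferase reagent at room temperature.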

Assay [18] in a line: qHTS assay to identify small molecule antagonists of the sonic hedgehog signaling (Shh) pathway (AID 1259369; calls by dose curve; further: nearly all actives have a fitted effect of over 45% in size). In a few lines:
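NIH/3T3-derived Gli1-Luc reporter cells plated 4 h, dosed with compound, then stimulated with conditioned medium for 24 h at 37 C. Firefly luciferase luminescence read after 30 min with detection reagent at room temperature.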

Values without a mark were called inactive. Records with an inconclusive call do not appear. Active and inactive are the calls of the source. Unless noted, the call rests on the fitted dose curve; in most records, active means well fitted curve in the direction sought with a large enough effect in the repeat runs; inconclusive means weak or mixed curves; inactive means no such curve, though single readings can be large; an effect the other way counts as inactive or inconclusive.
On the % scale 0 is the no-effect control and ±100 the full control effect.

As to `CC(=O)OCC(=O)[C@@]1(O)[C@H](C)C[C@H]2[C@@H]3CCC4=CC(=O)C=C[C@]4(C)[C@@]3(F)[C@@H](O)C[C@@]21C`, the Potency entry in assay [1], in [2], in assay [5], in assay [6], in assay [13] and in assay [15] was “inactive” each time. Besides, the Potency result in [16] and in [18] was “inactive” in each case. Besides, the call in [3], in assay [4], in [7], in [9], in assay [10] and in assay [11] was inactive. In addition, the compound was classed as inactive in [12], in [14] and in assay [17]. Also, the Potency in assay [8] is 9.52 µM (active).

In the case of `CCN(C=O)CC`, the Potency entry in assay [1], in [2], in assay [5], in [6], in assay [8] and in assay [13] was “inactive” each time. For the same compound, the Potency entry in assay [15], in assay [16] and in assay [18] was “inactive” in each case. Further, the result in [3], in [4], in [7], in assay [9], in assay [10] and in assay [11] was inactive. For the same compound, the compound was called inactive in assay [14] and in assay [17].

Turning to `Clc1cc(Cl)c(Cl)nc1Cl`, the Potency result in assay [1], in assay [2], in [5], in [6], in assay [8] and in assay [13] was “inactive” throughout. Also, the Potency result in assay [15], in [16] and in [18] was “inactive” each time. For the same compound, the compound was classed as inactive in assay [3], in assay [4], in assay [7], in [9], in assay [10] and in assay [11]. Further, in assay [14], the call was inactive.

In the case of `COc1cc(C)nc(-n2nc(C)cc2OC)n1`, the Potency result in assay [1], in assay [2], in assay [5], in assay [6], in [8] and in assay [13] was “inactive” each time. Moreover, the Potency entry in assay [15], in assay [16] and in assay [18] was “inactive” throughout. For the same compound, the call in assay [3], in assay [4], in assay [7], in assay [9], in [10] and in assay [11] was inactive. The result in assay [12] and in assay [14] was inactive.

With `O=Cc1cccc(Br)c1`, the Potency entry in assay [1], in assay [2], in assay [5], in assay [6], in assay [8] and in assay [13] was “inactive” throughout. For the same compound, the Potency result in assay [15], in assay [16] and in assay [18] was “inactive” in each case. The call in assay [3], in [4], in [7], in [9], in [10] and in [11] was inactive. In addition, the call in assay [14] and in [17] was inactive.

Consider `CCN[C@@H]1C[C@H](N)[C@@H](OC2OC(CN)=CCC2N)[C@H](O)[C@H]1O[C@H]1OC[C@](C)(O)[C@H](NC)[C@H]1O` (stereo not given in full), for which, in [1], the cytotoxicity was 3.46% [at 0.29 µM]. For the same compound, the cytotoxicity increase is -3.76% [at 0.29 µM] in assay [2], -0.876% [at 0.29 µM] in assay [3] and 3.81% [at 0.29 µM] in assay [9]. The activity change, negative = cytotoxic in [4] was 0.169% [at 0.29 µM]. Further, the activity change, negative = cytotoxicity was 3.34% [at 0.29 µM] in assay [5], 0.47% [at 0.29 µM] in assay [6], 0.414% [at 0.29 µM] in assay [8] and 0.862% [at 0.349 µM] in assay [10]. Besides, the activity change is 1.26% [at 0.29 µM] in [7] and 0.0974% [at 0.349 µM] in [17]. Also, the figures for the viability change, negative = cytotoxic in [11], in [15] and in assay [16] were 0.329% [at 0.349 µM], -1.56% [at 0.349 µM] and 0.171% [at 0.349 µM], respectively. For the same compound, in assay [12], the result was inactive. Also, the activity change, negative = inhibition in assay [13] is 3.34% [at 0.349 µM]; in assay [18], 2.07% [at 0.349 µM].

Turning to `CCN[C@H]1C[C@H](C)S(=O)(=O)c2sc(S(N)(=O)=O)cc21`, the Potency result in assay [1], in assay [2], in assay [5], in [6], in [8] and in assay [13] was “inactive” throughout. The Potency entry in assay [15], in [16] and in assay [18] was “inactive” in each case. Besides, the compound was classed as inactive in assay [3], in assay [4], in [7], in assay [9], in assay [10] and in [11]. Further, the compound was called inactive in [12], in assay [14] and in [17].

These data come from PubChem BioAssay (Tox21).
